Test results published in PubChem BioAssay AID602399 (Sanford-Burnham Center for Chemical Genomics, 2012).
The whole screen tested about 360,000 compounds, of which about 2,800 (0.78%) were called active. This is one part of a sample in which actives are shown more often than they occur. Unmarked numbers belong to inactive results. No stated cut-off is given here; in the data, active means inhibition above about 26%; inactive means the rest.

test system: Nicotinate-nucleotide adenylyltransferase NadD (Staphylococcus aureus N315); assay: inhibitors of S. aureus NadD, primary screen, biochemical, colorimetric, uHTS (AID 602399); details: purified NadD enzyme, colorimetric absorbance read-out; at 20 µM; stronger effect = higher value

SMILES	inhibition
CCn1cc(C(=O)NCC2CCCO2)c(=O)c2cc(S(=O)(=O)N3CCCCC3)ccc21 (stereo unspecified)	8.79%
COc1ccc(C(NC(=O)C2CCN(CCCc3ccccc3)CC2)c2cccs2)cc1 (stereo unspecified)	0.814%
COc1ccc(S(=O)(=O)N/N=C\c2ccc(OC)c(COc3ccc(C)cc3[N+](=O)[O-])c2)cc1	18.5%
Cc1cc2nc(-c3ccco3)c(Cc3cccc(F)c3)n2c(C)c1Br	50.5% (active)
CCCn1c(C(C)Nc2nc(-c3ccc(C)cc3)cs2)nc2cc(Cl)c(N3CCCCC3)cc21 (stereo unspecified)	30.3% (active)
Cc1ccc2nc(-c3ccco3)c(Cc3cccc(Cl)c3)n2c1	2.81%
CCn1c(=O)cc(SCC(=O)NCc2ccc3c(c2)OCO3)c2ccccc21	1.73%
Cc1ccc(C(=O)N/C(=C/c2ccco2)C(=O)NCCc2c[nH]c3ccccc23)cc1C	2.77%
CCc1nc2oc3ccccc3c(=O)c2c(=O)n1Cc1ccc(OC)cc1	2.99%
O=C(Nc1ccc(NC(=O)c2cccs2)cc1)c1ccc2ccccc2c1	34.4% (active)
CC1=NN(C(=O)CCc2ccccc2O)C(O)(C(F)(F)F)C1 (stereo unspecified)	17.6%
O=C1Nc2cc(C(=O)N3CCN(c4ccc(F)cc4)CC3)ccc2NC1CSCc1cccc(F)c1 (stereo unspecified)	36.8% (active)
Cc1nn(-c2ccc(F)cc2)c(Cl)c1/C=C(/CCC(=O)O)c1nc2ccccc2s1	6.39%
O=C1/C(=C\c2ccc([N+](=O)[O-])cc2)CS(=O)(=O)C/C1=C/c1ccc([N+](=O)[O-])cc1	35.3% (active)
CCOC(=O)[C@]12CCCC=C1N(Cc1ccc(Cl)cc1Cl)C(=O)[C@H](CC(=O)N1CCCCC1)C2	-1.55%
COC(=O)c1ccc2nc(-c3ccccc3)c(Cc3ccc(OC)cc3C)n2c1	10.9%
COc1ccc2c3c1O[C@H]1C[C@@H](O)C=C[C@@]31CCN(C)C2	-4.23%
CC(C)c1c(C(=O)N/N=C/c2ccccc2C(=O)O)nnn1-c1nonc1N	-2.34%
Nc1ccc(Cl)c(S(=O)(=O)Nc2ccccc2Cl)c1	6.19%

SMILES	inhibition
Cc1cccc(N2CCN(C(=O)/C=C/c3ccco3)CC2)c1C	-1.19%
N#Cc1cc([N+](=O)[O-])ccc1Oc1cccc(/C=N/NC(=O)c2ccc(Cl)cc2)c1	19.4%
CC(C)C(=O)Nc1c2c(nn1-c1ccccc1)CSC2	-1.75%
O=C1N(c2ccccc2)C(=Nc2ccccc2)SC12CC2	-4.95%
Cc1ccc(-c2csc(N3CCN(c4cc5c(cc4Cl)nc(-c4ccncc4)n5CCOCCO)CC3)n2)cc1	-0.493%
C=CC(=O)Nc1ccc(Nc2ccnc(Nc3ccc(N4CCN(C)CC4)cc3)n2)cc1	42.6% (active)
CC(C)(C)NC(=O)C(c1ccncc1)N(C(=O)CNC(=O)c1ccco1)c1ccc2c(c1)OCO2 (stereo unspecified)	-2.29%
CCCCCOc1ccc(/C=C/C(=O)NCCc2nc3ccccc3[nH]2)cc1OC	0.224%
COc1ccccc1N(CC(=O)Nc1ccc(C)cc1Cl)S(=O)(=O)c1cccs1	-10.3%
O=C(NCc1ccncc1)c1ccc(NS(=O)(=O)c2cccc([N+](=O)[O-])c2)cc1	-1.63%
CC(C)c1nnc(NC(=O)CCC(=O)N2CCN(c3cccc(Cl)c3)CC2)s1	1.72%
Cc1ccc(-n2c(C)cc(/C=N/Nc3ccc([N+](=O)[O-])cn3)c2C)c(C)c1	44.4% (active)
CNC(=O)c1ccsc1NC(=O)c1ccc(S(=O)(=O)N2CCc3ccccc32)cc1	11.7%
COc1ccc([N+](=O)[O-])cc1NC(=O)c1ccc(N(Cc2ccccc2C)S(C)(=O)=O)cc1	11%
CCOC(=O)CC1COCCN1C(=O)c1cc(COc2ccc(F)c(F)c2)on1 (stereo unspecified)	-4.39%
CCN(CC)c1ccc(C(=O)NNC(=O)CCc2nc3ccccc3c(=O)[nH]2)cc1	-1.03%
COc1cc(CNC2CCCC2)c(Br)cc1OCc1ccccc1	-2.14%
CC(Sc1nncn1C)C(=O)NCCC1=CCCCC1 (stereo unspecified)	-5.51%
COc1ccc(OC)c(C(=O)c2coc3ccc(OC)cc23)c1	-4.74%

SMILES	inhibition
O=C(CSc1nnc(-c2cccnc2)n1Cc1ccco1)c1ccc(Cl)c(Cl)c1	30.6% (active)
CN1/C(=c2/s/c(=C3/C(=O)N(c4ccccc4)NC3=Nc3ccccc3)n(C)c2=O)C(C)(C)c2ccccc21	57.3% (active)
COC(=O)c1sccc1NC(=O)CSc1ccccc1NS(=O)(=O)c1cc(Cl)ccc1Cl	8.33%
Cc1ccc2cccc(O)c2[n+]1[O-]	-2.68%
Cc1noc(C)c1S(=O)(=O)N(C)C[C@H]1Oc2ccc(NC(=O)C3CC3)cc2C(=O)N([C@H](C)CO)C[C@@H]1C	4.79%
CCCCN(C(=O)c1ccc(S(=O)(=O)N2CCOCC2)cc1)C1CCS(=O)(=O)C1 (stereo unspecified)	-1.78%
O=C(C[C@H]1C/C=C\C[C@@H](NC(=O)OCC2c3ccccc3-c3ccccc32)C(=O)O[C@@H](c2ccccc2)CNC1=O)N[C@H](CO)Cc1ccccc1	10.3%
COC(=O)c1cc(Oc2ccc(S(=O)(=O)N3CCOCC3)cc2[N+](=O)[O-])cc(C(=O)OC)c1	1.67%
CC(=O)Nc1ccc(S(=O)(=O)N2CCN(S(=O)(=O)c3cccs3)CC2)cc1	0.0869%
C/C(=N\NC(=O)c1ccc(NS(=O)(=O)c2cccs2)cc1)c1ccc2ccccc2c1	11.2%
C/C(N)=C(/C#N)C(=O)COC(=O)C1CCN(C(=O)c2ccc(Cl)cc2)CC1	-7.06%
O=C(/C=C/c1ccco1)NC(=S)N1CCCCC1	0.202%
CN(C(=O)CC1C(=O)NCCN1Cc1ccc(F)cc1Cl)C1CCCCC1 (stereo unspecified)	3.03%
CC(=O)Nc1cc(-c2ccc(N3CCN(C)CC3)cc2)cn2c(-c3ccc(F)cc3)cnc12	0.533%
O=C(O)CC/C(=C\c1cc2c(cc1Br)OCO2)c1nc2ccccc2s1	7.94%
CC1(OC(=O)C2CCCC2)C(=O)C=C2C=C(c3ccc(C#N)cc3)OC=C2C1=O (stereo unspecified)	51.9% (active)
CC(C)Oc1c(Br)cc(Br)cc1/C=N/NC(N)=S	6.4%
Cc1noc(NS(=O)(=O)c2ccc(NC(=O)c3oc4ccc(F)cc4c3C)cc2)c1C	0%
